# Data taken from PubChem BioAssay (NCI).
# Values joined by “and” are separate entries in the source; they are usually repeats but may differ in a detail not shown here. Equal values may be shown once. This is part of a sample that, as a whole, favours compounds with a hit. Of some 79,000 tested, about 15% had one in any assay. Values without a mark were called inactive. Active and inactive are the calls of the source. Rule as the data show it: active = growth inhibition above about 70%; inactive = the rest.
# Legend:
# [1] = NCI Yeast Anticancer Drug Screen. Data for the rad50 strain (AID 155);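 also: 0% = growth of vehicle-only cultures of the same strain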; details: S. cerevisiae rad50 strain growth inhibition, active compounds read high; at 50.0 µM unless noted
# Outline: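 Vehicle-treated cultures provide the reference for the growth inhibition reported for compound-exposed, repair-deficient yeast.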
# [2] = NCI Yeast Anticancer Drug Screen. Data for the mec2-1 strain (AID 157); details: S. cerevisiae mec2-1 strain, active compounds read high; at 50.0 µM unless noted
# Outline: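 Compounds were applied to mec2-1 yeast cells. Their growth was then compared with that of vehicle-treated cultures to give growth inhibition.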
# [3] = NCI Yeast Anticancer Drug Screen. Data for the sgs1 mgt1 strain (AID 161);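 also: 0% = growth of cultures given vehicle only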; details: S. cerevisiae sgs1 mgt1 strain, active compounds read high; at 50.0 µM unless noted
# Outline: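 This yeast growth screen uses a strain with defined DNA-repair lesions; compound-treated growth is compared with vehicle-treated growth.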
# [4] = NCI Yeast Anticancer Drug Screen. Data for the cln2 rad14 strain (AID 165);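 also: 0% = growth equal to vehicle treated cultures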; details: S. cerevisiae cln2 rad14 strain, active compounds read high; at 50.0 µM unless noted
# Outline: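 Strain: cln2 rad14 yeast, altered in cell cycle control and DNA damage repair. Read-out: growth inhibition vs vehicle.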
# [5] = NCI Yeast Anticancer Drug Screen. Data for the bub3 strain (AID 167); details: S. cerevisiae bub3 mutant strain, active compounds read high; at 50.0 µM unless noted
# Outline: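 Mutant yeast screening strain plus compound; vehicle-treated cultures serve as the 0% inhibition reference.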
# [6] = NCI Yeast Anticancer Drug Screen. Data for the mlh1 rad18 strain (AID 175); details: S. cerevisiae mlh1 rad18 strain growth inhibition, active compounds read high; at 50.0 µM unless noted
# Outline: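 A repair-deficient yeast strain is exposed to test compound, and growth is scored relative to vehicle-treated controls.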
Compound,growth inhibition [1],growth inhibition [2],growth inhibition [3],growth inhibition [4],growth inhibition [5],growth inhibition [6]
CC/C(CC(=O)CCC(=O)Nc1ccc(C)c(C)c1)=N\NC(=O)c1cc2ccccc2cc1O,45.2%,22.9%,-13.4%,-5.2%,44.6%,34.4%
Cc1ccc(-c2c(C)c(-c3ccccc3)c(-c3ccccc3)c(C)c2-c2ccccc2)cc1C,63.3%,77.3% (active),25.8%,82% (active),97.5% (active),65%
CC(=O)OCC(C)(O)C#N (stereo not given),-19.8%,-0.2%,11.3%,4.05%,-5.35%,-22.6%
CSC(=Nc1ccccc1Cl)NC(=O)c1ccc(Br)cc1,-9.65%,20.7%,5.7%,19.3%,7.8%,-8.4%
CN(C)C(=S)/N=c1\ssc(=S)n1Cc1ccccn1,3.05%,-11.9%,1.8%,22.1%,-9.55%,-10.9%
Cc1cc(Cl)ccc1OCC(=O)NCCO,33.4%,19.9%,13.8%,10.4%,2.8%,12%
Nc1ncnc2c1ncn2C1OC(COP(=O)(O)O)C(O)C1O (stereo not given),-9.65% and -9.3%,1.65% and -12.6%,15.6% and -9.1%,2.95% and 9.25%,0.85% and -17.9%,-9% and -13.2%
CC(C)N1C(=O)NC2C1NC(=O)N2C(C)C (stereo not given) (tested in a mixture with another compound),-14.8%,-5.2%,-1.15%,22.4%,-12.8%,-3.05%
COc1ccc2c(c1)[n+](=O)c(C(=O)CC(=O)C(=O)Nc1cccc(C)c1C)c(C)n2[O-],2.35%,13.3%,-9.55%,9.45%,5.3%,14.8%
Cc1ccc(NC(=O)CC/C(CC(=O)C(C)(C)C)=N/NC(=O)c2cc3ccccc3cc2O)cc1C,27.9%,21.1%,0.35%,-0.35%,28.4%,14.8%
CC(=O)N1C(=O)C2(c3ccccc31)c1cccc3c1C(=C1C(=O)OC(=O)C12)C(=O)N3C(C)=O (stereo not given),64.5%,22.4%,52.3%,9.55%,8.85%,48.1%
C/C(CCCCCCCCCCCC/C(C)=N\Nc1ccc([N+](=O)[O-])cc1[N+](=O)[O-])=N/Nc1ccc([N+](=O)[O-])cc1[N+](=O)[O-],-15.8%,5.25%,-3.2%,27.2%,2.3%,31.6%
O=NC1C(Br)C2CC1C1C(Br)C(Br)CC21 (stereo not given),4.45%,5.95%,13.3%,0.15%,-1.2%,6.7%
NC(CCO)P(=O)(O)O (stereo not given),13.3%,-6.05%,-20.2%,-55.7%,2.05%,-4.6%
CC(O)c1ccc[cH-]1.CC(O)c1ccc[cH-]1.[Fe+2] (stereo not given),-22%,4%,-5.55%,-33.1%,28.7%,5.7%
COC(=O)c1c(C)nc(C)c(N=O)c1-c1ccccc1C(F)(F)F,6.4%,5.5%,7.45%,20.1%,12.4%,-44.6%
Cc1ccc(S(=O)(=O)OC2CCSCC2)cc1,-5.25%,-10.3%,7.7%,-11.9%,7.05%,-4.8%
O=C1OC2(CCCCC2)OC1c1ccccc1 (stereo not given),23.4%,4.2%,11.9%,10.5%,16.2%,33.5%
c1c[nH]c(CN2CCOCC2)n1,-32%,-28.9%,-43.4%,2.5%,-38.9%,-5.15%
NCc1ccc(F)cc1,24.9%,-10.7%,32%,12.7%,2.4%,26.5%

Compound,growth inhibition [1],growth inhibition [2],growth inhibition [3],growth inhibition [4],growth inhibition [5],growth inhibition [6]
COc1ccc2c(CSc3ncnc4nc[nH]c34)cc(=O)oc2c1,12.4%,21.8%,13.1%,-14.7%,25.4%,34.9%
CC(C)(CBr)CC(=O)NC1CCCCC1,-22%,5.8%,3.3%,1.8%,10.2%,50%
Nc1nnc2nc(C3(c4nc5nnc(N)n5[nH]c4=O)CCCC3=O)c(=O)[nH]n12,13.4%,-10.8%,-8.7%,3.45%,4.6%,16.2%
O=C1C(O)=C(O)C(Br)=C/C1=C(/c1ccccc1S(=O)(=O)O)c1cc(Br)c(O)c(O)c1O,9.65%,6.9%,15.5%,1.8%,-0.2%,18.4%
COc1ccc2cc(N3CCCC3)ccc2c1,7.8%,-7.35%,6.15%,-14.8%,-7.55%,-37.8%
Cc1cc(=O)n2nc(CCl)sc2n1,9.65%,10.2%,6.15%,-8%,11.3%,10.1%
CCNc1ncnc2ncn(C)c12,18.9%,-6.9%,15.1%,12.6%,15.1%,-0.5%
CN(Cc1ccccc1Cl)C(=O)Nc1cccc(Cl)c1,61.5%,78% (active),80.7% (active),80% (active),86.7% (active),90.2% (active)
CC(=O)NC1(NC(C)=O)C2CC(C1Cc1ccccc1)C(C)(C)C2C (stereo not given),4.75%,-14.7%,-18.6%,-11.6%,-43.5%,-38.5%
COc1ccc(/C=C2\N=C(N3CCCC(CO)C3)NC2=O)cc1 (stereo not given),-35.1%,-2.4%,8.3%,1.9%,-3.85%,-34%
Cc1cc2cc3c(=O)[nH]c(=O)[nH]c3nc2cc1C,-11.7%,1.65%,-19%,-8.6%,-27.2%,-0.05%
CCCCS(=O)/C=C\S(=O)CCCC (stereo not given),-7%,6.3%,4.75%,-16.2%,8.55%,1.6%
O=C(NC1(Sc2ccccc2)CC1)c1ccc(Cl)cc1,17.8%,6.8%,8.9%,20.6%,13.8%,18.9%
NCC(=O)c1ccc(CCC(=O)O)cc1,3.1%,-0.25%,-0.75%,0.25%,6.3%,2.6%
NC(=O)C1CC2(c3ccccn3)c3ccccc3C1c1ccccc12 (stereo not given),-0.1%,7.6%,10.4%,4.2%,-22.1%,-6.1%
Cn1cc(C(=O)c2ccccc2)cc(C(=O)c2ccccc2)c1=O,-3.05%,-12.1%,-6.05%,1.5%,-15.2%,-36.5%
Cc1cccc(C(=O)OCC2CCCO2)c1 (stereo not given),-0.2%,11.7%,8.15%,-22.6%,8.8%,-3.4%
CC(=O)CC(=O)NCC1CCC(CNC(=O)CC(C)=O)CC1 (stereo not given),-26.6%,-33%,-13.9%,-1.45%,-54.3%,-48.8%
CC(C)(C)OC(=O)COc1ccc(NC(=O)COc2ccc(Cl)c(Cl)c2)cc1,-17.4%,-22.2%,-10.2%,-28.8%,-1.8%,-8.6%
COc1cc2c(cc1OC)C1CC3(CCN1CC2)CC(=O)NC3=O (stereo not given),-8.65%,-5.5%,-4.75%,-78.8%,-11.9%,1.35%
